# Shown are actives, neighbours in structure and some others; about 6.6% of the full set was active somewhere.
# CSC inhib: cancer stem cell viability inhibitors, primary screen, luminescence. 300,000 compounds, 1.1% hits. cancer stem cell-like cells viability. inhibition, % at 7.5 µM; in the data active = inhibition above about 75%; tested in HMLE shEcad cells
# MPTP inh: mitochondrial permeability transition pore inhibitors, primary screen, biochemical, isolated mouse mitochondria, absorbance. Ca2+ swelling absorbance, 30 min. inhibition, % at 10 µM. 360,000 compounds, 1.4% hits. AID 602449, 2012;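 active = inhibition of 50% or more, scaled per plate between neutral and stimulator controls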;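 also: 0% = DMSO wells given calcium and 100% = 1 mM EGTA wells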
# Gli-Sufu antag: Gli-Sufu pathway antagonists, primary screen, luciferase luminescence, Sufu-KO-LIGHT cells, uHTS; Sufu-KO-LIGHT fibroblasts, Gli luciferase reporter luminescence; 340,000 compounds, 0.74% hits; AID 588413, 2011; inhibition, % at 5 µM;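 active = inhibition above about 55%, limit read from the data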;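 also: 0% = DMSO-treated cells and 100% = wells with medium but no cells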
# Mdm2-MdmX inh: inhibitors of human Mdm2-MdmX association, primary screen, cell-based, luminescence, split luciferase, SaOS-2, uHTS | AID 485346, 2010 | SaOS-2 split-luciferase Mdm2/MdmX complementation | 330,000 compounds, 3% hits | inhibition, % at 8 µM | Protein Mdm4 (Homo sapiens) + E3 ubiquitin-protein ligase Mdm2 (Homo sapiens), …;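 active = inhibition of at least 50% at 8 µM in the primary screen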
# NR3A LBD binder: binders of NR3A ligand-binding domain, primary screen, biophysical, differential scanning fluorimetry, uHTS. NR3A LBD differential scanning fluorimetry, Tm shift; 0% = protein alone, 100% = glycine-bound protein. AID 1259313, 2017. 340,000 compounds, 2.5% hits. Tm shift relative to glycine control, % at 25 µM;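 active = melting temperature shift of at least 10% of the positive control shift, at one fixed dose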
# Beta cell apopt: inhibitors of cytokine-induced beta cell apoptosis, primary screen, luminescence | protection from apoptosis, % (no concentration beside the values) | AID 435005, 2010 | INS-1E cytokine-induced death, ATP luminescence, 48 h; percent of positive-control rescue, neutral wells zero | 300,000 compounds, 0.8% hits;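 active = Every replicate reaches about 75%, or at least half do and their mean reaches it too, limit read from the data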;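 also: 0% = cytokine-treated negative control wells and 100% = positive control rescue; higher means more ATP so stronger rescue from cytokine killing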
# Mdm2-MdmX conf: Mdm2-MdmX complex disruptors, retested hits, confirmation, luminescence, single concentration | inhibition, % at 8 µM | shares compounds with Mdm2-MdmX inh | 10,000 compounds, 55% hits | Mdm2-MdmX binding, luminescent assay | AID 489028, 2010; in the data active = inhibition above about 40%
# FLuc counter: full-length luciferase signal inhibition, confirmation, counter-screen for Mdm2/MdmX interaction inhibitor project, cell-based, single concentration, SaOS-2. AID 504607, 2011. SaOS-2 full-length luciferase counterscreen, luminescence. 6,200 compounds, 77% hits. inhibition, % at 8 µM. shares compounds with Mdm2-MdmX inh;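 active = mean inhibition at 8 µM reaching about 37%, which flags the compound as non-specific, limit read from the data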;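 also: p53-null SaOS-2 cells with luciferase driven by a doxycycline-inducible promoter; compound on cells about two nights before reading with doxycycline added after day one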
# The depositor's hits bear a star; ? = inconclusive; · = not tested or not shown.
SMILES,CSC inhib,MPTP inh,Gli-Sufu antag,Mdm2-MdmX inh,NR3A LBD binder,Beta cell apopt,Mdm2-MdmX conf,FLuc counter
N/C(=N\OC(=O)c1cccc2ccccc12)c1ccncc1,-13,0,-11,51*,0,-4,-5,·
Cc1ccc(NC(=O)c2sc3ncn(CC(=O)N4CCN(c5ccccn5)CC4)c(=O)c3c2C)cc1F,4,-1,12,-9,10,6,·,·
COc1ccc(OC)c(NC(=O)c2cc3n(n2)C(C(F)(F)F)CC(c2ccc4c(c2)OCO4)N3)c1 (stereo not given),·,1,-4,44,-3,-9,·,·
Oc1ccccc1C1CC(c2cccs2)=NC(c2ccc(Cl)cc2)N1 (stereo not given),-4,32,2,85*,10*,39,86*,28
C/C(=N\Nc1nc(N)cc(Cl)n1)c1cccc(N)c1,-2,-1,-2,18,-1,-1,·,·
COC(=O)COc1cc(Cl)c(C=O)cc1OC,60,-2,-1,3,-1,34,·,·
Cc1ccc2cc(C#N)c(SCc3nnc(-c4ccccc4[N+](=O)[O-])o3)nc2c1,12,2,18,87*,0,10,79*,72*
COc1ccc2[nH]c3c(=O)n(CCCC(=O)NC4CCCCC4C)c(=S)[nH]c3c2c1 (stereo not given),-5,3,1,16,2,3,·,·
COc1ccc(-c2nn(-c3ccccc3)cc2/C=N/Nc2ccc(S(N)(=O)=O)cc2[N+](=O)[O-])cc1OC,-3,1,29,65*,-8,·,18,·
COc1ccc2[nH]c(=O)c(NC(N)=S)nc2c1,5,-1,2,-9,0,-1,·,·
O=C(CCl)Nc1ccc(-c2ccccc2)cc1,5,1,2,96*,1,-24,99*,50*
O=C(NCCCN1CCCC1)c1ccc2c(c1)N(Cc1ccccc1F)C(=O)c1ccccc1S2(=O)=O,·,-3,29,34,4,·,·,·
CCN(CC(=O)NCc1cccs1)S(=O)(=O)c1ccccc1Cl,-4,-2,-3,-2,2,-2,·,·
Cc1ccc(NC(=S)NCCC(c2ccccc2)c2ccccc2)c(C)c1,15,13,0,61*,-5,5,4,·
CC1=NNC(=O)/C1=C\c1cn(-c2ccccc2)nc1-c1ccc(Cl)cc1,102*,-5,3,100*,9,107*,47*,3
COc1c(C(=O)Nc2nnc(C3CC3)s2)csc1Cl,-6,0,-52,-18,0,-1,·,·
Cc1nn2c(NCc3ccccn3)cc(C(C)C)nc2c1-c1ccccc1,51,0,-8,64*,-7,61,41*,29
CCCC1CC(CSC(=N)N)OC1=O (stereo not given),3,-5,4,5,0,-26,·,·
CC(Sc1ccsc1[N+](=O)[O-])C(=O)NCc1ccco1 (stereo not given),-5,0,-8,10,-1,-8,·,·
COC1(OC)C(/C=C/c2ccc(Cl)cc2)C(C#N)(C#N)C1(OC)OC (stereo not given),-13,1,9,88*,4,-17,57*,23
CSc1cccc(NC(=O)C2CCCN(c3ncnc4c3nc3n4CCCCC3)C2)c1 (stereo not given),42,3,15,57*,0,-12,-23,·
Cn1c(=O)c2c(nc(OC3CCCC3)n2C)n(C)c1=O,·,1,5,·,3,·,·,·
CN(C)CCCN(Cc1cc2cc3c(cc2[nH]c1=O)OCO3)C(=S)Nc1ccccc1,-6,-1,41,6,1,-9,·,·
CC(=O)CSc1ccc(-c2nc3cc(C)c(C)cc3[nH]2)cn1,16,-2,24,68*,-3,6,67*,66*
O=C(CCl)Nc1cccc(Oc2ccccc2)c1,-8,2,8,94*,-2,-8,21,·
SMILES,CSC inhib,MPTP inh,Gli-Sufu antag,Mdm2-MdmX inh,NR3A LBD binder,Beta cell apopt,Mdm2-MdmX conf,FLuc counter
Cc1cccc(/C=N/NC(=O)c2c(-c3ccccc3)noc2C)c1O,-12,1,11,67*,-7,92*,69*,36
COc1ccccc1-n1c(CNC(=O)c2ccco2)n[nH]c1=S,-13,0,-7,1,-1,-2,·,·
CCC(=O)Nc1cccc(-c2ccc(N3CCC(C)CC3)nn2)c1,7,0,-25,-53,0,8,·,·
O=C(COC(=O)CNC(=O)c1ccc(Cl)cc1Cl)Nc1cccc(S(=O)(=O)N2CCCC2)c1,-5,0,4,4,-3,·,·,·
O=C(Oc1ccc2c(c1)OCO2)c1cc2c(s1)CCC2,-2,0,-2,97*,0,9,78*,21
COc1ccc(-c2nc(NC(=O)c3n[nH]c(=O)c4ccccc34)sc2C)cc1,23,0,7,69*,-15,20,36,·
CCn1c(Cl)c(C=O)s/c1=N\S(=O)(=O)c1ccccc1,?,0,2,100*,0,117*,98*,51*
CC(C)c1nnc(NC(=O)c2nc(S(=O)(=O)Cc3ccccc3)ncc2Cl)s1,·,-2,38,97*,0,·,76*,50*
O=C(CN(c1cccc(C(F)(F)F)c1)S(=O)(=O)c1ccc(Cl)c([N+](=O)[O-])c1)NCc1ccccc1Cl,101*,33,6,73*,1,-9,32,103*
CCCOc1ccc(CNC(=O)c2ccc3nc(N4CCOCC4)sc3c2)cc1,2,3,-14,51*,-1,4,7,·
CCOc1ccccc1N1CCN(C(=O)c2cccs2)CC1,-3,-1,8,-2,-1,6,·,·
CCOC(=O)c1ccccc1NC(=O)C(C)Oc1ccccc1 (stereo not given),2,-2,0,14,2,-3,·,·

# Screening results deposited in PubChem by several laboratories.
